CYP2C9 inhib – blocks human cytochrome P450 2C9. hit rate 20% among 96,000. inhibition, % at 5 µM. P11712. AID 777. CYP2C9 Supersomes, luciferin-H conversion, luminescence;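 active = blocking of liver enzyme CYP2C9 beyond about 50% at 5 µM, limit read from the data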
CYP2C19 inhib – inhibitors of human CYP2C19. P33261. CYP2C19 Supersomes, luciferin-H EGE luminescence, 30 min. inhibition, % at 5 µM. hit rate 21% among 96,000. AID 778;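 active = CYP2C19 inhibition above a set limit at 5 µM in the primary screen, cut at about 50% in these data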;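 note: plate controls were negative control wells for no effect and 2.5 mM tranylcypromine positive control for full effect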
Target sequence (P33261 whole entry, looked up): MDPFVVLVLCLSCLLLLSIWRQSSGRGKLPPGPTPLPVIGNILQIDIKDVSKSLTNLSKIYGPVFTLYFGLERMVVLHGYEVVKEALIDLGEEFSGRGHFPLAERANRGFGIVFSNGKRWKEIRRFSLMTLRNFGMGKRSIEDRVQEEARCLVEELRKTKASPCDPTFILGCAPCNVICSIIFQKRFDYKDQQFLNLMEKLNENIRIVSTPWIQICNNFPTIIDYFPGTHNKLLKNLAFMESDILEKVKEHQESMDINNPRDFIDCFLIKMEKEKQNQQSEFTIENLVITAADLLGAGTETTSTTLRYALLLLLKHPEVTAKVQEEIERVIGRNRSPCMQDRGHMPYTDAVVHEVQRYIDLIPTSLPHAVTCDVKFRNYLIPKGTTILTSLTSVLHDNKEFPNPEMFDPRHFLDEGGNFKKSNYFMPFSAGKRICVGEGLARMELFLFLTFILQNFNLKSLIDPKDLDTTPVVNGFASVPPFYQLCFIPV
PostGolgi yeast – growth inhibition of a yeast mutant, post-Golgi transport screen. post-Golgi transport phenotypic cell assay. inhibition, % at 10 µM. hit rate 0.9% among 98,000;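 note: yeast cells grown in 1536-well plates; yeast grown about 18 h at 30C before absorbance read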
CYP2C9 act – increases human cytochrome P450 2C9 activity | hit rate 1.4% among 96,000 | activation factor at 5 µM | P11712 | recombinant CYP2C9, luciferin-H conversion, luminescence; active compounds read high; factor 1 = untreated enzyme, 0 = blocked | AID 1024;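 active = activation factor of 2 or more for CYP2C9 at a 5 µM dose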;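 note: 0 = sulfaphenazole-blocked wells and 1 = vehicle-only wells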
CYP2C19 activ – activators of human cytochrome P450 2C19; P33261; recombinant CYP2C19, luciferin-H EGE luminescence; active compounds read high; 0 = fully inhibited enzyme, 1 = untreated enzyme; activation factor at 5 µM; 96,000 tested, under 10 active; AID 1025;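 active = activation factor of at least 2 at 5 µM in the primary screen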;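 note: 0 = wells with 2.5 mM tranylcypromine and 1 = vehicle-only wells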
PostGolgi ctrl – growth of the yeast control strain, post-Golgi counter-screen. hit rate 5% among 98,000. inhibition, % at 10 µM. efflux-deficient yeast background strain, growth absorbance A615, 16 h. AID 738
An asterisk follows results filed as active; . = no result shown. Hits are enriched below; roughly 32% of the tested compounds scored in any of these assays. Cut-off read from the data, not from the text of the source, unless noted: active = inhibition above about 30%; inactive = the rest.

SMILES	CYP2C9 inhib	CYP2C19 inhib	PostGolgi yeast	CYP2C9 act	CYP2C19 activ	PostGolgi ctrl
COc1ccc(-c2nc(N)ncc2Oc2ccccc2Br)c(O)c1	42	48	-5	0.6	0.5	8
COc1cc2c(cc1OC)C(c1cccc([N+](=O)[O-])c1)N(C(=O)c1ccc(F)cc1)CC2 (configuration not stated)	65*	81*	0	0.3	0.2	25
O=C(NCc1ccco1)C(NS(=O)(=O)c1cccc2nsnc12)c1ccccc1 (configuration not stated)	36	2	1	0.6	1	7
Cc1cc(C)nc(N2CCCC(C(=O)NCCC3=CCCCC3)C2)n1 (configuration not stated)	-60	73*	9	1.6	0.3	0
Cc1ccc(NC(=O)C2CCN(S(=O)(=O)c3c(C)[nH]c(=O)[nH]c3=O)CC2)cc1	5	-2	6	1	1	7
C=CCOC(=O)C1=C(C)Nc2nnnn2C1c1cccs1 (configuration not stated)	28	45	0	0.7	0.6	11
O=C(NCc1ccncc1)Nc1ccccc1Cl	81*	89*	-3	0.2	0.1	-3
CCC(NC(=O)Nn1cnnc1)(C(F)(F)F)C(F)(F)F	.	.	8	.	.	-13
Nc1nc(SCc2c(Cl)cccc2Cl)n[nH]1	-20	3	0	1.2	1	-10
O=S(=O)(NCC(c1cccnc1)N1CCN(c2ccc(F)cc2)CC1)c1cccs1 (configuration not stated)	58*	88*	78*	0.4	0.1	55*
O=C(O)c1ccccc1C(=O)OCCCCOC(=O)c1ccccc1C(=O)O	5	-6	4	0.9	1.1	2
O=C(Nc1c(F)cc(F)cc1Br)c1cc(-c2ccco2)on1	-97	-16	-4	2*	1.2	-7
Cn1c(N2CCCC2)nc2c1c(=O)n(Cc1ccc(Cl)cc1)c(=O)n2C	21	13	-10	0.8	0.9	20
CC(=O)c1c(OC(=O)c2ccccc2)c2ccccc2n1C	3	33	15	1	0.7	22
Cc1noc(C)c1CSc1nc2[nH]ncc2c(=O)n1-c1ccccc1	.	.	-2	.	.	9
CSc1ccccc1NC(=O)CN(Cc1ccc(Cl)cc1)S(C)(=O)=O	30	16	17	0.7	0.8	14
Cc1ccccc1NCN1C(=O)C2C3C=CC(C3)C2C1=O (configuration not stated)	-11	-2	-4	1.1	1	32*
CCOc1ccc(Nc2cc(=O)oc3ccccc23)cc1	-89	11	-1	1.9	0.9	48*
Cc1ccc(Cl)cc1N1CCN(Cc2nc3c(c(=O)[nH]c(=O)n3C)n2Cc2ccccc2F)CC1	44	25	.	0.6	0.7	.
CCOc1cc(S(=O)(=O)NCCN2CCOCC2)c(C)cc1C	-106	75*	-1	2.1*	0.2	-9
COc1ccc(C2=NOC(C(=O)NCc3ccco3)C2)cc1 (configuration not stated)	-17	18	3	1.2	0.8	0
CCCS(=O)(=O)N1CCCC(C(=O)NCCCN2CCN(c3ccccc3F)CC2)C1 (configuration not stated)	2	0	-4	1	1	-6
CC(=O)OCCNC(=O)Cn1cnc2c1c(=O)n(C)c(=O)n2C	-20	-9	-1	1.2	1.1	6
CCOc1ccc(OCC)c(NS(=O)(=O)c2cccc3nsnc23)c1	33	24	27	0.7	0.8	11
O=C(NC1CCCCC1)c1cc(-c2ccco2)on1	-176	0	-3	2.8*	1	9
SMILES	CYP2C9 inhib	CYP2C19 inhib	PostGolgi yeast	CYP2C9 act	CYP2C19 activ	PostGolgi ctrl
COc1cc(C2C3C(=O)N(Cc4ccccc4)C(=O)C3ON2c2ccccc2)cc(OC)c1O (configuration not stated)	56*	19	1	0.4	0.8	0
CCc1ccc2c(Cl)c(C(=O)N/N=C/c3c[nH]c4ccccc34)sc2c1	47	41	1	0.5	0.6	42*
COC(=O)C1=C(C)N(Cc2ccc(OC)cc2)C(=O)C1	34	97*	12	0.7	0	-2
CO/N=C(\Cn1ncc(N2CCCC2)c(Br)c1=O)c1ccc(Cl)cc1	86*	89*	-15	0.1	0.1	19
Cc1ccc(Cn2ccc(NC(=O)c3nc4ncccn4n3)n2)cc1	16	10	-1	0.8	0.9	1
Cc1cccc(NC(=O)C2CC(=O)N(c3ccccc3)C2)c1C (configuration not stated)	14	3	2	0.9	1	4
O=C(CN1CCCCCC1)N1c2ccccc2C=Cc2ccccc21	16	51*	-8	0.8	0.5	5
CCOc1cc(S(=O)(=O)n2cc(-c3ccc(F)cc3)c(N)n2)cc(OCC)c1OCC	75*	26	4	0.3	0.7	8
CCCC(C)C(=O)Nc1nnc(C)s1 (configuration not stated)	-18	-1	-3	1.2	1	3
CCOC(=O)Cc1csc(SC(C)C(=O)Nc2ccc(NC(C)=O)cc2)n1 (configuration not stated)	91*	68*	5	0.1	0.3	6
COC(=O)C1=C(N)Oc2cc(C)[nH]c(=O)c2C1c1cccnc1 (configuration not stated)	12	16	-9	0.9	0.8	5
COc1ccc(C(=O)c2ccc(N3CCN(C4CC(=O)NC4=O)CC3)cc2)cc1F (configuration not stated)	-4	-1	-8	1	1	-2
Cc1oc(-c2ccccc2F)nc1CS(=O)(=O)CC(=O)NCCN(C)C1CCCCC1	3	-10	-7	1	1.1	-4
Cc1ccc2nc(C)cc(Nc3ccc4c(c3)OCCO4)c2c1	68*	20	6	0.3	0.8	-5
O=C(Cn1cnc2c(nnn2Cc2ccccc2)c1=O)c1ccccc1	.	.	-8	.	.	0
CSc1ccccc1NS(=O)(=O)c1ccc2c(c1)OCCO2	-170	79*	5	2.7*	0.2	19
Cc1cc(Cl)ccc1OCCCC(=O)N1CCCCC1	-26	97*	-7	1.3	0	13
CC(=O)CC1(O)C(=O)N(CN2CCN(c3ccccc3)CC2)c2ccccc21 (configuration not stated)	-6	13	-6	1.1	0.9	-6
CCOC(=O)C(C)n1nc(/C=C/c2ccccc2)ccc1=O (configuration not stated)	71*	28	8	0.3	0.7	19
CC1=C(C#N)C(c2cccnc2)C2=C(CC(c3ccc(Cl)cc3)CC2=O)N1 (configuration not stated)	73*	92*	-1	0.3	0.1	1
CON(C)c1nc(NCC(C)C)nc(OCC#N)n1	0	-2	1	1	1	2
COc1cc(C)c(Cl)cc1S(=O)(=O)n1ccnc1C	-52	92*	-9	1.5	0.1	3

Source: PubChem (several laboratories)
